In PubChem BioAssay (NCATS):
Inconclusive results are not listed. The source made the active and inactive calls. Calls follow the shape of the dose curve; as a rule, active = well fitted inhibition curve with a large enough effect; inconclusive = small, poorly fitted or top-dose-only effect; inactive = no such curve, though single readings can be large or run the other way.

Test system: Zika virus NS2B-NS3 protease (unlinked complex)
Experiment: Primary screen GU Rhodamine qHTS for Zika virus inhibitors: Unlinked NS2B-NS3 protease assay (AID 1347159); also: nearly all actives have a fitted effect of over 60% in size
Conditions: Recombinant ZIKV NS2B-NS3 protease, Rhodamine110 substrate fluorescence; series mostly up to 107 µM; activity change, negative = inhibition: at the top concentration
From the text: Avindra Nath, Ph.D., National Institute of Neurological Disorders and Stroke (NINDS), Bethesda, MD
Radhakrishnan Padmanabhan, Ph.D., Georgetown University (GU), Washington D.C.
Zika Virus causes congenital defects, including microcephaly and is associated with Guillain-Barre syndrome, eningoencephalitis and myelitis in infected adult. […] Using a target-based approach, we hope to establish a screening paradigm to uncover novel, cell-active NS2B-NS3 protease (Zika Virus) specific inhibitors from NCATS' collection of small molecules using qHTS.
Four assay panel was created to identify potential Zika Virus inhibitors. Namely, (1) GU unlinked NS2B-NS3 AMC tagged protease qHTS, (2) GU unlinked NS2B-NS3 Rhodamine tagged protease qHTS, (3) NINDS linked NS2B-NS3 AMC tagged protease qHTS, (4) NINDS linked NS2B-NS3 Rhodamine tagged protease qHTS. Active compounds were re-acquired and re-screened to confirm inhibition. Inhibitors were further screened against various confirmatory and counterscreens in dose response format.
Early Translation Branch (ETB)
National Center for Advancing Translational Sciences (NCATS), Rockville, MD
National Institute of Health (NIH), Bethesda, Maryland
Padmanabhan lab provided the NS2B hydrophilic domain and NS3 protease domain in a noncovalent complex used for the unlinked assay. Control compound aprotinin is obtained from Thermo Scientific (#78432; Waltham, Massachusetts). Rhodamine110 substrate ([N-Cbz]-Nle-Lys-Arg-Arg-Rhod110-Arg-Arg-Lys-Nle-[N-Cbz]) was purchased from either Genscript or Bachem.
1536-well Protease (Rhodamine110 Substrate) Assay:
Briefly, 3 microL of enzyme (25 nM final concentration), in assay buffer (10 mM Tris-HCl pH 8.0 with 0.01% Tween 20) were dispensed into a 1,536-well solid-bottom black plate (Greiner Bio One, Monroe, NC). Twenty-three nL of compounds (final concentration range 7.28 nM to 114 microM) or control Aprotinin (final concentration range 3.47 nM to 114 microM) were transferred via Wako Pin-tool (Wako Automation, Richmond, VA). Samples were incubated (room temperature, protected from light) for 15 minutes followed by a 1 microL Rhodamine110 substrate addition (1.5 microM final concentration). Plates were then immediately read on a ViewLux High-throughput CCD imager (PerkinElmer, Waltham, MA) equipped with FITC fluorescence optics (480(20) nm excitation, 540(25) nm emission), then incubated (room temperature, protected from light) for 15 minutes (~15% conversion). The change in fluorescence intensity over the 15-minute reaction period was normalized against no-inhibitor and no-enzyme controls and the resulting percent inhibition data were fitted to a 4-parameter Hill equation. Aprotinin was used as intraplate control.
% is scaled to controls: 0 for no effect and ±100 for the full control effect; potency is read from the fitted curve at half-maximal effect.

SMILES	activity change, negative = inhibition	Potency
Cc1nc(N)ncc1-c1nc(N2CCOCC2)c2sc(C(C)(C)O)cc2n1	8.58% (inactive)	
CS(=O)(=O)N1CCN(Cc2cc3nc(-c4cccc5[nH]ncc45)nc(N4CCOCC4)c3s2)CC1	28.2% (inactive)	
COc1cc2c(Oc3ccc4[nH]c(C)cc4c3F)ncnc2cc1OCCCN1CCCC1	209% (inactive)	
CC(C)c1cc(-c2n[nH]c(=O)n2-c2ccc3c(ccn3C)c2)c(O)cc1O	-8.36% (inactive)	
COc1cc(-c2nn(C3CCC(N4CCN(C(C)=O)CC4)CC3)c3ncnc(N)c23)ccc1NC(=O)c1cc2ccccc2n1C (stereo not given)	21.4% (inactive)	
O=C(O)c1ccc2c(c1)nc(Nc1cccc(Cl)c1)c1ccncc12		39.8 µM (active)
O=C(O)C1(Cc2cccc(Nc3nccs3)n2)CCC(Oc2cccc(Cl)c2F)CC1 (stereo not given)		6.31 µM (active)
CS(=O)(=O)c1ccc(-c2cnc(N)c(C(=O)Nc3ccccc3)n2)cc1	-8.12% (inactive)	
Cc1cnc(Nc2ccc(F)cc2Cl)nc1-c1c[nH]c(C(=O)N[C@H](CO)c2cccc(Cl)c2)c1		39.8 µM (active)
CCS(=O)(=O)c1cccc(-c2cc(C(=O)NC3CCN(C)CC3)c(C)c3[nH]c4ncc(C)cc4c23)c1	51.3% (inactive)	
Cc1c(NC(=O)OC[C@@H]2COCCN2)cn2ncnc(Nc3ccc4c(cnn4Cc4cccc(F)c4)c3)c12	74.3% (inactive)	
COc1ccc(-n2nc(C(N)=O)c3c2C(=O)N(c2ccc(N4CCCCC4=O)cc2)CC3)cc1	-7.55% (inactive)	
Cn1c(CNc2ccc(C(=N)N)cc2)nc2cc(C(=O)N(CCC(=O)O)c3ccccn3)ccc21	15.9% (inactive)	
Cc1nc(Nc2n[nH]c3c2CN(C(=O)N[C@H](CN(C)C)c2ccccc2)C3(C)C)c2sccc2n1	-30.3% (inactive)	
O=C(CCCCCCC(=O)Nc1ccc([C@H]2O[C@@H](CSc3nc(-c4ccccc4)c(-c4ccccc4)o3)C[C@@H](c3ccc(CO)cc3)O2)cc1)NO		8.91 µM (active)
O=C(Nc1ncc(-c2cc(C(F)F)nn2-c2c(Cl)cccc2Cl)s1)C1CC1	-6.51% (inactive)	
CC1(O)CC(c2nc(-c3ccc4ccc(-c5ccccc5)nc4c3)c3c(N)nccn23)C1 (stereo not given)	15.7% (inactive)	
N#Cc1c(O)c2c(-c3ccc(-c4ccccc4O)cc3)csc2[nH]c1=O		2 µM (active)
Cc1ccc(C(N)=O)cc1Nc1nccc(-c2cn(C(C)C)c3cnccc23)n1	0% (inactive)	
O=C(Cc1ccc(-c2ccc(OCCN3CCOCC3)cc2)cn1)NCc1ccccc1	35% (inactive)	

SMILES	activity change, negative = inhibition	Potency
COc1cc2c(Oc3ccc(-c4cnc(Nc5ccc(F)cc5)n(C)c4=O)cc3F)ccnc2cc1OCCCN1CCOCC1	36.6% (inactive)	
Cn1cc(-c2ccncc2)c(-c2ccc(OCc3ccc4ccccc4n3)cc2)n1	5.66% (inactive)	
CC(C)Nc1cc(C(F)(F)F)cc2nc(NC(=O)c3cccnc3)nn12	-28.9% (inactive)	
Cc1cn2cc(C(=O)N(C)CCO)cc(N[C@@H]3CCOc4cccc(C)c43)c2n1	10.7% (inactive)	
CC(C)CC(=O)Nc1n[nH]c2c1CN(C(=O)C1CCN(C)CC1)C2(C)C	19% (inactive)	
CNC(=O)c1ccc(N2C(=S)N(c3cnc(C#N)c(C(F)(F)F)c3)C(=O)C23CCC3)cc1F	-0.224% (inactive)	
CCOC(=O)C1=C(C)NC2=C(C(=O)CC(C)(C)C2)C1c1ccc(-c2ccccc2)cc1 (stereo not given)	-1.17% (inactive)	
COc1ccc(C(=O)CC2(O)C(=O)Nc3c(Cl)ccc(Cl)c32)cc1 (stereo not given)	-1.03% (inactive)	
O=C(Nc1nc2cccc(-c3ccc(CN4CCS(=O)(=O)CC4)cc3)n2n1)C1CC1	10% (inactive)	
O=C1CCC[C@@H]2[C@H]3CCC[N+]4([O-])CCC[C@@H](CN12)[C@@H]34 (stereo not given in full)	8.51% (inactive)	
COc1cc2c(Nc3ccc(NC(=O)c4ccccc4)cc3)ncnc2cc1OCCCN1CCOCC1	19.7% (inactive)	
CN1CCN(Cc2ccc(NC(=O)Nc3ccc(Oc4cc(NC(=O)C5CC5)ncn4)cc3)cc2C(F)(F)F)CC1	142% (inactive)	
COc1c(OCCCN2CCOCC2)ccc2c3n(c(=NC(=O)c4cnc(N)nc4)nc12)CCN3	19.8% [at 19.1 µM] (inactive)	
CC(=O)c1c(C)c2cnc(Nc3ccc(N4CCNCC4)cn3)nc2n(C2CCCC2)c1=O	5.34% [at 11.5 µM] (inactive)	
CCCNC(=O)Nc1ccc(Oc2ncnc3cc(OC)c(OC)cc23)cc1Cl	-4.2% (inactive)	
O=C(Nc1cc(C(F)(F)F)cc(C(F)(F)F)c1)c1cc(Cl)ccc1O		2.82 µM (active)
Cn1cc(-c2[nH]c3cc(NC(=O)[C@H](N)C4CCCCC4)cc4c3c2C=NNC4=O)cn1	164% (inactive)	
CC(C)(C)c1cc(NC(=O)Nc2ccc(-c3cn4c(n3)sc3cc(OCCN5CCOCC5)ccc34)cc2)no1	-2.9% (inactive)	
Cc1cc(Nc2nc(N[C@@H](C)c3ccc(F)cc3)c(C#N)cc2F)n[nH]1	-7.42% (inactive)	
COC(=O)c1ccc2c(C(=Nc3ccc(N(C)C(=O)CN4CCN(C)CC4)cc3)c3ccccc3)c(O)[nH]c2c1	24.3% (inactive)	
